Bioassay records deposited in PubChem by several laboratories.
ABCB6 inh 2 – inhibitors of human ABC transporter ABCB6; AID 602162; 360,000 tested, 0.19% active; K562-ABCB6 porphyrin accumulation, flow cytometry, 1 h; hits give low values; Q9NP58; fluorescence ratio to DMSO, % at 10 µM;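 active = fluorescence ratio to DMSO below 75%, the collection mean minus 3 SD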;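 note: signal is porphyrin accumulated inside mitochondria; 100% equals median channel fluorescence of DMSO control wells; lower ratio means ABCB6 inhibition with less porphyrin fluorescence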
rCAG RNA binder – binds r(CAG) RNA repeats; r(CAG) RNA repeat, TO-PRO-1 dye displacement fluorescence; inhibition, % at 3 µM; 370,000 tested, 1.3% active;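 active = inhibition above the plate cutoff, the mean of all test compounds on that plate plus 3 SD, cut at about 35% in these data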;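 note: 0% = DMSO alone and 100% = 100 µM mitoxantrone as full dye displacement; higher means more dye released from RNA so lower well fluorescence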
Granule exo inh – blocks lytic granule exocytosis | TALL-104 LAMP-1 surface exposure, flow cytometry; cells stimulated with thapsigargin and PMA | 360,000 tested, 0.66% active | inhibition, % at 10 µM;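 active = inhibition above about 55%, limit read from the data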
PG9 binder – PG9 antibody binding by small molecule | TR-FRET gp120-PG9 antibody binding | inhibition, % at 6.7 µM | 360,000 tested, 0.43% active | AID 624416; in the data active = inhibition above about 8.5%
PG9 bind confirm – PG9 antibody binding, confirmed. shares compounds with PG9 binder. TR-FRET PG9 antibody binding, biochemical. inhibition, % at 6.7 µM. 1,500 tested, 90% active. AID 651571; in the data active = inhibition above about 9%
PGV04 Ab binding – PGV04 control antibody binding, counter-screen | shares compounds with PG9 binder | TR-FRET PGV04 antibody-gp120 binding, biochemical | inhibition, % at 6.7 µM | 1,500 tested, 95% active | AID 651604; in the data active = inhibition above about 9.5%
PG9 bind DR – PG9 antibody binding, dose response | IC50, µM | 95 tested, under 10 active | AID 651848 | shares compounds with PG9 binder | TR-FRET PG9 antibody-gp120 binding inhibition; in the data active = IC50 below about 10 µM
PGV04 binding DR – PGV04 binding, dose response counter-screen. shares compounds with PG9 binder. TR-FRET binding to control antibody PGV04. IC50, µM. 95 tested, 20% active. AID 651937
PG126 binding DR – binds control antibody PG126 in PG9 counter-screen; IC50, µM; TR-FRET binding to antibody PG126, counterscreen; shares compounds with PG9 binder; 95 tested, 20% active
Numbers without * were called inactive; i = inactive; ? = inconclusive; · = no result given. Most compounds without a hit are left out; they make up all but 2.5% or so of the library. Cut-off read from the data, not from the text of the source, unless noted: active = IC50 below about 9 µM; inactive = the rest.

SMILES	ABCB6 inh 2	rCAG RNA binder	Granule exo inh	PG9 binder	PG9 bind confirm	PGV04 Ab binding	others
C=CCn1c(=S)[nH]c2scc(-c3cccs3)c2c1=O	93	7	-1	9.3*	9.8*	10*
CCCOC(=O)c1cc(-c2ccc(/C=C3/C(=O)N(C)C(=O)C(C#N)=C3C)o2)ccc1Cl	101	·	-1	·	·	·
CN(C)CC(O)CN1C(=O)N(CN2C(=O)N(CC(O)CN(C)C)C(=O)C2(C)C)C(C)(C)C1=O (configuration not stated)	103	-4	2	-2	·	·
CC1CCN(Cc2c(C(=O)N/N=C/c3cc(Br)ccc3O)nnn2-c2nonc2N)CC1	98	8	2	-3	·	·
CC1(C(=O)NS(=O)(=O)c2cccc(Cl)c2)CCN1C(=O)Cc1ccccc1 (configuration not stated)	101	8	3	-1	·	·
CC1Cc2ccccc2N1C(=O)COC(=O)c1cc(Br)ccc1O (configuration not stated)	89	0	6	20*	6	8
O=C1CC(C(=O)O)C(c2ccccc2)c2ccccc21 (configuration not stated)	97	1	7	0	·	·
Cc1cccc(N2CCN(C(=O)c3cc(S(=O)(=O)N4CCOCC4)cn3C)CC2C)c1 (configuration not stated)	89	-3	-1	2	·	·
COc1ccc(/C(O)=C2/C(=O)C(=O)N(CCN(C)C)C2c2ccc(F)cc2)cc1Cl (configuration not stated)	95	3	0	9.5*	20*	23*
CC1CCCN(C2(O)C(=O)Nc3ccc([N+](=O)[O-])cc32)C1 (configuration not stated)	90	-3	12	-1	·	·
N#CCCN(C(=O)COc1ccc(Cl)cc1Cl)c1ccccc1	98	1	12	-2	·	·
Cc1ccccc1OCC(=O)Nc1ccc(S(=O)(=O)Nc2onc(C)c2C)cc1	98	31	?	-3	·	·
COC(=O)Cn1c(=NC(=O)c2sc3ccccc3c2Cl)sc2cc(S(N)(=O)=O)ccc21	100	-2	5	11*	22*	28*
C#CCOCCOCCOCCNc1nc(N2CCN(C(=O)[C@H](CCC(=O)O)n3cc([C@@H](N)CCCCN)nn3)CC2)nc(N2CCN(C(=O)[C@H](CCC(=O)O)n3cc([C@@H](N)CCCCN)nn3)CC2)n1	102	4	-1	2	·	·
COc1ccc(Cc2nnc(SCC(=O)c3ccc4c(c3)NC(=O)CO4)o2)cc1	100	1	4	9.3*	13*	30*
COc1ccc(Cl)cc1NC(=O)c1nnn(CC(=O)Nc2ccc3c(c2)OCO3)c1N	94	11	-1	10*	20*	27*
Cc1cc(Br)cn2c(Cc3cccc(F)c3)c(-c3ccco3)nc12	·	24	·	2	·	·
COc1ccccc1N(CC(=O)N/N=C/c1ccc(C(=O)O)cc1)S(=O)(=O)c1ccc(C)cc1	96	28	3	1	·	·
Cc1cccc(NC(=O)CNC(=O)c2sc3ccccc3c2Cl)n1	101	10	-2	12*	4	41*
COc1ccc(-c2nsc(SCC(=O)Nc3cc(C)on3)n2)cc1	99	1	3	42*	41*	55*
O=C(Cn1ccc(NC(=O)OCc2ccccc2)nc1=O)NCCc1c[nH]c2ccccc12	95	10	10	-1	·	·
Cn1cc(Cl)c(-c2n[nH]c(=S)n2-c2ccccc2)n1	96	0	-2	16*	15*	17*
CCOc1cc(OCC)cc(C(=O)NCc2ccco2)c1	98	-3	-7	8.9*	5	6
COc1cccc(C2/C(=C(\O)c3ccc4c(c3)OCCO4)C(=O)C(=O)N2Cc2cccnc2)c1 (configuration not stated)	99	2	3	23*	30*	35*
Cc1ccc(S(=O)(=O)NC(=O)C2(C)CCN2C(=O)CC2CCCC2)cc1 (configuration not stated)	98	5	1	1	·	·
SMILES	ABCB6 inh 2	rCAG RNA binder	Granule exo inh	PG9 binder	PG9 bind confirm	PGV04 Ab binding	others
O=C1N(Cc2cccc(Cl)c2)C[C@@H]2C[C@@H](c3cccn3-c3cccnc3)N3CCC[C@@]123	94	-7	11	17*	10*	19*
CN(C)S(=O)(=O)c1ccc(N2CCCC2)c(C(=O)NCCc2ccc(F)cc2)c1	95	-4	3	-1	·	·
O=C1NN(c2ccccc2)C(=O)C1=Cc1ccccc1O	97	5	-1	-3	·	·
COc1ccccc1C(=O)Nc1nc2ccc(S(C)(=O)=O)cc2s1	93	1	-7	19*	27*	37*
Cc1cccc(C)c1NC(=O)CSc1cc(C(=O)c2nccn2C)c2ccccc2n1	99	-5	-2	14*	41*	58*
Cc1nc(NCc2ccc(S(N)(=O)=O)cc2)c2c(C)c(C)sc2n1	77	3	-6	41*	22*	31*
CCOC(=O)Cn1c(=NC(=O)c2sc3ccccc3c2Cl)sc2cc(S(N)(=O)=O)ccc21	98	14	-2	9.9*	12*	28*
CCc1ccccc1NC(=O)CNC(=O)CCc1nc2sc3c(c2c(=O)[nH]1)CCCC3	100	11	-9	19*	21*	38*
Cc1ccc2nc(-c3cc(-c4ccccc4)no3)cn2c1	94	-1	-6	23*	29*	28*	PG9 bind DR=>67;PGV04 binding DR=i;PG126 binding DR=>67
CC(=O)Nc1ccc(-c2cc(-c3ccc(NC(C)=O)cc3)nc(-c3ccc(NC(C)=O)cc3)n2)cc1	99	-9	-2	29*	25*	45*
Cc1ccccc1N=Cc1cccc(O)c1O	100	·	6	·	·	·
COc1cc(NC(=O)c2ccc(Cl)cc2Cl)ccc1-c1cc2ccccc2oc1=O	103	8	0	12*	23*	33*
Cc1ccc(O)c(C2=Nc3ccccc3N=C(c3ccco3)C2)c1	107	6	-3	59*	55*	69*
Cc1cc(SCC(=O)NC2CC2)nc2ccccc12	100	1	2	11*	12*	16*
CCOC(=O)c1sc2nc(C)nc(NCCc3ccc(S(N)(=O)=O)cc3)c2c1C	99	1	-16	18*	27*	47*
